Coupling enz: coupling enzyme interference in Giardia aldolase counter-screen | coupling enzyme system counterscreen, AmpLite Red fluorescence | activity change, negative = inhibition, % at 58.2 µM, hits read low | 0.67% of 290,000 active | AID 2472; in the data active means activity change below about -30%
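Coupling enzymes only (glyceraldehyde-3-phosphate) + compound, at 57.5 uM final, 10 min RT; add substrate/coupling/AmpLite Red mix, 20 min RT; fluorescence ex 525/em 598 nm. Actives flag coupling-system interference.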
Tau fibril FP: tau fibrillization inhibition (FP); 0.39% of 280,000 active; P10636; K18 P301L tau heparin fibrillization, Alexa594 FP, 6 h; Potency, µM (doses to about 57.7 µM), most hits filed as inhibitors; further: nearly all actives have a fitted effect of over 55% in size
Target sequence (P10636 561-689 P618L limits assumed): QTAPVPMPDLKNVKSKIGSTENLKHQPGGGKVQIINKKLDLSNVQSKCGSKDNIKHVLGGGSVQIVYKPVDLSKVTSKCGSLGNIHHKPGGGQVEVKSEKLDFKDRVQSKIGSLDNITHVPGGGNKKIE
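Recombinant K18 P301L […], labeled with Alexa 594 at 0.24 uM over 15 uM unlabeled; heparin inducer 20 uM final; 37 C, 6 hr; FP endpoint.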
Tau fluor counter: counter-screen for tau fibril formation inhibitors | Potency, µM (titrated, usually from 57.7 µM) | 0.93% of 280,000 active | tau K18 P301L Alexa594 fluorescence, heparin fibrillization; further: nearly all actives have a fitted effect of over 55% in size
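Human K18 P301L tau (15 uM unlabeled plus 0.24 uM Alexa 594-labeled, final) in 100 mM sodium acetate pH 7 was mixed with compound and 20 uM heparin and incubated 6 hr at 37 C.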
Tau ThT inhib: tau fibrillization inhibition (ThT binding); P10636; recombinant tau K18 P301L (four-repeat tau fragment), heparin-induced fibrillization, ThT fluorescence; Potency, µM (doses to about 57.4 µM), hits mostly inhibitors; 2.1% of 270,000 active; AID 1460; further: nearly all actives have a fitted effect of over 55% in size
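Aggregation was driven by heparin (20 uM final) acting on recombinant tau […] bearing P301L in 100 mM sodium acetate pH 7; fibrils were detected with Thioflavin T.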
KDM4E inh: blocks human JMJD2E demethylase activity | B2RXH2 | JMJD2E catalytic domain, FDH-coupled NADH fluorescence (FDH is formaldehyde dehydrogenase) | Potency, µM (titrated, usually from 57.1 µM), usual class: inhibitors | 1.6% of 230,000 active | AID 2147; active means well fitted inhibition curve with a large enough effect, not every such curve was filed as active; inconclusive means small, poorly fitted or top-dose-only effect, or another doubt; inactive means no such curve, though single readings can be large or run the other way; further: nearly all actives have a fitted effect of over 50% in size
Target sequence (B2RXH2 1-337 limits assumed): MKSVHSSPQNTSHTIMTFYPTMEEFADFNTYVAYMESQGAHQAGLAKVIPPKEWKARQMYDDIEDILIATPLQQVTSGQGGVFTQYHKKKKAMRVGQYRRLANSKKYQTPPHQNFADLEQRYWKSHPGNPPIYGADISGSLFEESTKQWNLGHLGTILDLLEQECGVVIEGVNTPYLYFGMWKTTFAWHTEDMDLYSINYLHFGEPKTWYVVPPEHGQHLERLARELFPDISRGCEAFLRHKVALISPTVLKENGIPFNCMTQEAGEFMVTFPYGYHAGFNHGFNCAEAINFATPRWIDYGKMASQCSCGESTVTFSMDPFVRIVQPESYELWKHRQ
Hits are given with their value; [ ] = dose if it differs, or a comment. Compounds with a hit are over-represented: about 3% of the library has one in this group of screens. Unless noted, the call rests on the fitted dose curve; in most records, active means well fitted curve in the direction sought with a large enough effect; inconclusive means small, poorly fitted or top-dose-only effect, or another doubt; inactive means no such curve, though single readings can be large; an effect the other way counts as inactive or inconclusive.

`COc1cccc(-c2nc(NCCN3CCOCC3)c3ccccc3n2)c1` gave Coupling enz inactive.
For COCCNC(=O)CSc1nnc2c(Cl)cc(Cl)cn12 the results were Coupling enz inactive, Tau fibril FP 25µM, Tau fluor counter inactive, Tau ThT inhib 13µM and KDM4E inh inactive.
`COc1ccc(-c2[nH]c(-c3ccc(SC)cc3)nc2SCC(=O)Nc2nccs2)cc1` gave Coupling enz inactive, Tau fibril FP inactive, Tau fluor counter 7.08µM[quencher], Tau ThT inhib inconclusive and KDM4E inh inconclusive.
Cc1cc(Nc2cccc(Cl)c2)nc2ccc(NC(=O)c3cncc(Br)c3)cc12 was read as Tau fibril FP inactive, Tau fluor counter 6.31µM[quencher] and Tau ThT inhib inconclusive.
Screening N#C/C(=C/c1ccc(N2CCOCC2)o1)c1nc2ccccc2[nH]1 returned Coupling enz inactive, Tau fibril FP inactive, Tau fluor counter inconclusive, Tau ThT inhib 7.9µM and KDM4E inh inconclusive.
Screening COc1cccc(/C=N/NC(=O)c2ccc(-c3ccccc3)cc2)c1O returned Coupling enz inactive, Tau fibril FP inactive, Tau fluor counter inactive, Tau ThT inhib inconclusive and KDM4E inh inconclusive.
COc1ccc(NCc2ccc([N+](=O)[O-])s2)c(OC)c1 was read as Coupling enz inactive, Tau fibril FP inconclusive, Tau fluor counter inconclusive, Tau ThT inhib inconclusive and KDM4E inh 10µM.
`COc1ccc(CS(=O)(=O)/C(Cl)=C(/Cl)C(=O)Nc2ccc(OC)nc2)cc1` gave Coupling enz inactive, Tau fibril FP inconclusive, Tau fluor counter inactive, Tau ThT inhib 7.9µM and KDM4E inh inactive.
CCC1CN(C(=O)N2CCC(C(=O)NCCc3ccc(OC)cc3OC)CC2)c2cc(C)ccc2O1 (stereo unspecified) was read as Tau fibril FP inactive, Tau fluor counter inactive and Tau ThT inhib inactive.
For COC(=O)c1ccc(NC(=O)CCc2c(C)nn(-c3ccc(N4CCCCC4)nn3)c2C)cc1 the results were Tau fibril FP inactive, Tau fluor counter inactive and Tau ThT inhib inconclusive.
`O=C(CC1SC2=NCCN2C1=O)Nc1ccc(Br)cc1` (stereo unspecified) gave Coupling enz inactive, Tau fibril FP inactive, Tau fluor counter inactive, Tau ThT inhib inactive and KDM4E inh inactive.
Screening O=C(N/N=C/c1cccc(Oc2ccccc2)c1)c1cccc(Br)c1 returned Tau fibril FP inconclusive, Tau fluor counter inconclusive, Tau ThT inhib inactive and KDM4E inh inactive.
For O=C(CSc1nnnn1C1CCCCC1)N1CCN(C(=O)c2ccco2)CC1 the results were Coupling enz inactive, Tau fibril FP inactive[2.34 µM], Tau fluor counter inactive, Tau ThT inhib 3.55µM and KDM4E inh inconclusive.
`CC1(C)Cc2c(ccc3ccccc23)C2=C(C(=O)N3CCCC3)C(=O)C(=O)N21` gave Coupling enz -44.7, Tau fibril FP inactive, Tau fluor counter inactive, Tau ThT inhib inactive and KDM4E inh inactive.
For Cc1nc2cc3nc(C(F)(F)F)[nH]c3cc2[nH]1 the results were Coupling enz -35.9, Tau fibril FP inactive, Tau fluor counter inactive, Tau ThT inhib inconclusive and KDM4E inh inconclusive.
CC(=O)NC1=C(NC2CCS(=O)(=O)C2)C(=O)c2ccccc2C1=O (stereo unspecified) was read as Coupling enz -51, Tau fibril FP inactive, Tau fluor counter inactive, Tau ThT inhib inactive and KDM4E inh inactive.
CCc1ccc(C2c3c(-c4ccccc4O)n[nH]c3C(=O)N2Cc2cccnc2)cc1 (stereo unspecified) was read as Tau fibril FP inactive, Tau fluor counter inactive and Tau ThT inhib inactive.
Screening C#CC(C)OC(=O)Nc1cccc(Cl)c1 (stereo unspecified) returned Coupling enz inactive.
For O=C(Nc1nnc(CC2=CCCCC2)s1)Nc1ccccc1F the results were Coupling enz inactive, Tau fibril FP inactive, Tau fluor counter inactive, Tau ThT inhib inactive and KDM4E inh inactive.
Screening CC(C)(C)c1ccc(NC(=O)C(=O)C2C(=O)Nc3ccccc32)cc1 (stereo unspecified) returned Coupling enz inactive, Tau fibril FP inactive, Tau fluor counter inactive, Tau ThT inhib inconclusive and KDM4E inh inactive.
For CCOCCCNC(=O)NC(C)c1c(-n2cccc2)sc2c1CCN(CC)C2 (stereo unspecified) the results were Tau fibril FP inactive, Tau fluor counter inactive and Tau ThT inhib inactive.
For COc1ccc(NC(=O)CSc2nc(-c3ccc(F)cc3)[nH]c2-c2ccc(C)cc2)cc1OC the results were Tau fibril FP inactive, Tau fluor counter 3.55µM[quencher] and Tau ThT inhib inconclusive.
Screening COCc1cc(C)nc(OCC(=O)N/N=C/c2ccccc2O)c1C#N returned Coupling enz inactive, Tau fibril FP inactive, Tau fluor counter inactive, Tau ThT inhib inactive and KDM4E inh 25µM.
`Cc1ccccc1C(=O)Nc1ccc2nc(Nc3cccc(C(F)(F)F)c3)cc(C)c2c1` gave Tau fibril FP inconclusive, Tau fluor counter 5.62µM[quencher] and Tau ThT inhib inactive.
For COC(=O)C1=C(C)NC(C)=C(C(=O)OC)C1c1ccc2ccccc2n1 the results were Coupling enz inactive, Tau fibril FP inactive, Tau fluor counter inactive, Tau ThT inhib inactive and KDM4E inh inactive.
`COc1ccc(/C=C/C=C2\N=C(SC)SC2=O)cc1` gave Coupling enz inactive, Tau fibril FP inconclusive, Tau fluor counter inactive, Tau ThT inhib 3.98µM and KDM4E inh inactive.
Cc1ccc([N+](=O)[O-])cc1S(=O)(=O)NCCc1c(C)[nH]c2ccccc12 was read as Coupling enz inactive, Tau fibril FP inactive, Tau fluor counter inconclusive, Tau ThT inhib inconclusive and KDM4E inh inactive.
`COC(=O)CN1C(=O)CSc2ccc(S(=O)(=O)Nc3cccc(C)c3)cc21` gave Tau fibril FP inactive, Tau fluor counter inactive and Tau ThT inhib inactive.
Screening N[C@@]1(C(=O)O)CN[C@@H](C(=O)O)C1 returned Tau fibril FP inactive, Tau fluor counter inactive and Tau ThT inhib inactive.
COc1ccc(Cl)cc1NC(=O)CSc1nc(-c2ccco2)cc(C(F)(F)F)n1 was read as Tau fibril FP inactive, Tau fluor counter inconclusive and Tau ThT inhib inactive.
Screening Cc1cc(C)cc(C(=O)Nc2ccc(-c3nc4ncccc4o3)cc2)c1 returned Tau fibril FP inactive, Tau fluor counter inconclusive and Tau ThT inhib inconclusive.
Screening CCOc1ccc(C2=Cc3cc(OC)c(OC)cc3C(=C(Cl)Cl)O2)cc1 returned Coupling enz inactive, Tau fibril FP inconclusive, Tau fluor counter inconclusive, Tau ThT inhib 17.8µM and KDM4E inh inactive.
Screening CCn1c(C)[n+](CC)c2ccc(C(=O)N(C)c3ccccc3)cc21 returned Coupling enz inactive, Tau fibril FP inactive, Tau fluor counter inactive, Tau ThT inhib inactive and KDM4E inh inconclusive.
For COc1ccc(C2N(c3ccc(C)cc3)CCN2c2ccc(C)cc2)cc1O the results were Coupling enz inactive, Tau fibril FP inactive, Tau fluor counter 25.1µM[quencher], Tau ThT inhib inconclusive and KDM4E inh inactive.
For CCOC(=O)C1=C(C)OC(N)=C(C#N)C1c1ccsc1 (stereo unspecified) the results were Coupling enz inactive, Tau fibril FP inactive, Tau fluor counter inactive, Tau ThT inhib inconclusive and KDM4E inh inactive.
For COc1ccc(C2=C(N)c3ccccc3C2=O)cc1 the results were Coupling enz inactive, Tau fibril FP inactive, Tau fluor counter inactive, Tau ThT inhib inconclusive and KDM4E inh inactive.
Screening CNc1ccc(Br)cc(C(=O)/C=C/c2cccc(OC)c2)c1=O returned Coupling enz inactive, Tau fibril FP inactive, Tau fluor counter inconclusive, Tau ThT inhib 11.2µM and KDM4E inh inconclusive.
For CCN(CC)c1ccc(NC(=O)CN2C(=O)c3cccnc3Oc3ccccc32)c(C)c1 the results were Tau fibril FP inactive, Tau fluor counter inactive and Tau ThT inhib inconclusive.

From PubChem
